# Results from PubChem BioAssay (Tox21).
# Results filed as inconclusive are left out. A call without a number means that no potency is given here. Calls of active or inactive are those of the source. Calls come from the whole dose curve; as a rule, active = well fitted activation curve with a large enough effect in the signal ratio in the repeat runs (not every such curve was filed as active); inconclusive = weak or mixed curves, or effect the other way; inactive = no such curve, though single readings can be large or run the other way; the % refers to the signal ratio.
# Target: Glucocorticoid receptor (Homo sapiens) (UniProt P04150)
# Sequence (P04150 whole entry, looked up): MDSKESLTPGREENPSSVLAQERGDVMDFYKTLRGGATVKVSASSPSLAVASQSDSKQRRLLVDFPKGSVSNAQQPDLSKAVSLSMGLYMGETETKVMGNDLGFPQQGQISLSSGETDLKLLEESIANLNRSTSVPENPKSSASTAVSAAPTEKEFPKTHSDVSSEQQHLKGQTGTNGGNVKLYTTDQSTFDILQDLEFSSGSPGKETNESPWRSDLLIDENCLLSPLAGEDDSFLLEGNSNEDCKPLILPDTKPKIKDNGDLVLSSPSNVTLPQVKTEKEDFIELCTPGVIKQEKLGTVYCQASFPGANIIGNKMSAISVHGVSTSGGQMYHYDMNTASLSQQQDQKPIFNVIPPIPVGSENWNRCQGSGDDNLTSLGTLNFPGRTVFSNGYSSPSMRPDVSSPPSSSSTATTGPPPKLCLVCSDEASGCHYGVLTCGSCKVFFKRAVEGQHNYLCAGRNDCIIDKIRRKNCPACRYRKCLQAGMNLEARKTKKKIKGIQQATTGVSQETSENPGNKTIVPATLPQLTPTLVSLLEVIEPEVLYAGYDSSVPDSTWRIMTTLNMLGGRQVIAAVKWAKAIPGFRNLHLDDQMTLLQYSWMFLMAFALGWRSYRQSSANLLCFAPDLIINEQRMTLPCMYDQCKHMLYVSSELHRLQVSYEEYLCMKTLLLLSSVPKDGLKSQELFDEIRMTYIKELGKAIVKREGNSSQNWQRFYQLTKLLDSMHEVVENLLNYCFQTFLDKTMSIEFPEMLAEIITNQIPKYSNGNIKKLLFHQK
# Test: qHTS assay to identify small molecule agonists of the glucocorticoid receptor (GR) signaling pathway (AID 720691)
# Conditions: GR-bla HeLa, beta-lactamase reporter ratio, 18 h; series mostly up to 62.4 µM
# Excerpt: U.S. Tox21 Program National Center for Advancing Translational Sciences [NCATS] NIH Chemical Genomics Center [NCGC] U.S. Environmental Protection Agency [EPA] National Institutes of Environmental Health Sciences [NIEHS] National Toxicology Program [NTP] U.S. Food and Drug Administration [FDA] Tox21 Assay Overview: The Glucocorticoid receptor (GR) is one of the members of the nuclear receptor family of ligand-dependent transcription factors. GR plays a critical role in carbohydrate, protein and lipid metabolisms and programmed cell death. CellSensor GR-bla HeLa cell line (Invitrogen) contains a beta-lactamase reporter gene under the control of the glucocorticoid response element stably integrated into HeLa cells, a cervical cancer cell line that expresses glucocorticoid receptor. The activation of the reporter gene under culture conditions can be detected by fluorescence intensity. This cell line has been used to screen the Tox21 10K compound library and to identify the compounds that activate the GR signaling.
# Tox21 Assay Protocol Summary: The GR-bla HeLa cells were dispensed at 1500 cells/6 ul/well in 1536-well black wall/clear bottom plates using a Multidrop Combi (ThermoFisher Scientific, Waltham, MA) dispenser. After the assay plates were incubated at a 37 C/5% CO2 incubator for 4 hours, 23 nL of compounds dissolved in DMSO, positive controls or DMSO only was transferred to the assay plate by a pintool station (Kalypsys, San Diego, CA). The plates were incubated at 37 C for 18 hours. After 1 uL of LiveBLAzerTM B/G FRET substrate was added using a Flying Reagent Dispenser (Aurora Discovery, San Diego, CA), the plates were incubated at room temperature for 2 hours, and fluorescence intensity was measured by an Envision plate reader (PerkinElmer, Shelton, CT).
row,SMILES,Potency
1,CCC/C=C(\C=O)CC,inactive
2,CCOCCOCC,inactive
3,c1ccc(-c2nn[nH]n2)cc1,inactive
4,C/C(CC(C)C)=N\O,inactive
5,C/C=C(\C)C(=O)OCCc1ccccc1,inactive
6,CCC(=O)CC,inactive
7,Cc1c(Cl)cccc1Cl,inactive
8,OCC1(CO)COCOC1,inactive
9,OCC(O)CN1CCN(c2ccccc2)CC1 (stereo not given),inactive
10,[O]=[Mo](=[O])=[O],inactive
11,CC(C)OC(=O)CCC(=O)OC(C)C,inactive
12,Cc1ccnc(N)c1,inactive
13,COC(=O)CCCCC(=O)O,inactive
14,CC1=C(C(=O)O)N2C(=O)[C@@H](NC(=O)[C@H](N)C3=CCC=CC3)[C@H]2SC1,inactive
15,CC(CO)(CO)CO,inactive
16,CCCCOCC(C)O (stereo not given),inactive
17,CC(=O)C1C(=O)C=C(C)OC1=O (stereo not given),inactive
18,OC[C@H]1O[C@@H](O[C@@H]2[C@@H](CO)O[C@](O)(CO)[C@H]2O)[C@H](O)[C@@H](O)[C@H]1O,inactive
19,COC(=O)c1cc(Cl)cc(Cl)c1,inactive
20,CC(=O)CC(=O)OC(C)(C)C,inactive

row,SMILES,Potency
1,Cc1c(NC(=O)c2cccnc2)c(=O)n(-c2ccccc2)n1C,inactive
2,Cc1ncc([N+](=O)[O-])n1CC(C)O (stereo not given),inactive
3,COc1c2occc2c(OC)c2c(=O)cc(C)oc12,inactive
4,CCCCOC(=O)C(C)O (stereo not given),inactive
5,CCCCCCCCCOC(=O)CCCCC(=O)OCCCCCCC,inactive
6,C=CCN1C[C@H](C(=O)N(CCCN(C)C)C(=O)NCC)C[C@@H]2c3cccc4[nH]cc(c34)C[C@H]21,inactive
7,COP(=O)(O)OP(=O)(O)OC,inactive
8,C=CC/C=C/C,inactive
9,CC(N)CCCC(C)(C)O (stereo not given),inactive
10,CCC(C)C(C)=O (stereo not given),inactive
11,CC(=O)CCC1=C(C)CCCC1(C)C,inactive
12,CC/C=C\CCOC(=O)c1ccccc1O,inactive
13,O=C(Cl)c1ccccc1[N+](=O)[O-],inactive
14,C=CCCCC,inactive
15,CN(C)CCCCl,inactive
16,C=CCOC(=O)CCCCCC,inactive
17,COc1ccc(CCO)cc1,inactive
18,CC1CC(=O)CC(C)(C)C1 (stereo not given),inactive
19,CC(C)Cn1cnc2c1c(=O)n(C)c(=O)n2C,inactive
20,Cc1cccc(Cl)c1,inactive
